Compound activity: PubChem, several laboratories
In the library only some 5% were active in any assay of this set; here they are far more common.
AHR act = activators of human aryl hydrocarbon receptor; AHR-responsive luciferase reporter cells, luminescence; activation, % at 5 µM; actives 2.5% (n = 320,000); AID 2796; in the data active means activation above about 47%;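 further: 0% = vehicle wells and 100% = reference agonist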
SENP6 inh = inhibitors of human SENP6 protease; Q9GZR1; Recombinant SENP6 catalytic domain, aminoluciferin luminescence; inhibition, % at 10 µM; actives 1.8% (n = 330,000); AID 2599;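 active means inhibition above about 50% at the single tested dose, limit read from the data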;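 further: plate controls were DMSO wells with enzyme for no effect and DMSO wells lacking enzyme for full effect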
EBI2 block = antagonists of human EBI2 receptor; AID 651636; EBI2 beta-arrestin recruitment, luminescence, 7a,25-OHC stimulated; actives 0.81% (n = 360,000); inhibition, % at 5 µM; P32249; in the data active means inhibition above about 38%;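 further: enzyme fragment complementation signal reports receptor beta-arrestin coupling in cells; 0% = agonist plus DMSO wells and 100% = wells without agonist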
Target sequence (P32249 whole entry, looked up, the tested form may be a part): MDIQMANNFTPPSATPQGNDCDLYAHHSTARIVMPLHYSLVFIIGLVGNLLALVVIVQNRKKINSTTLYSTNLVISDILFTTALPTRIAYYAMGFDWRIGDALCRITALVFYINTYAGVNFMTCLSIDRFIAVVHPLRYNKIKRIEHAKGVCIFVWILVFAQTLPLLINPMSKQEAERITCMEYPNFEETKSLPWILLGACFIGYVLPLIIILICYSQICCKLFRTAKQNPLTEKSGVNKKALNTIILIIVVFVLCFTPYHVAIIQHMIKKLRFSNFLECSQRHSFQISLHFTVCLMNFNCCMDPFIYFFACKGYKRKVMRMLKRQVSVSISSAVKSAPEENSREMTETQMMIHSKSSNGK
SENP8 block-1 = blocks the human protease SENP8; Q96LD8; purified SENP8, Z-RLRGG-aminoluciferin cleavage, luminescence; inhibition, % at 10 µM; actives 1.2% (n = 330,000); AID 2540; in the data active means inhibition above about 50%
SENP7 block = blocks the human protease SENP7 | Q9BQF6 | recombinant SENP7, Z-RLRGG-aminoluciferin luminescence, 40 min | inhibition, % at 5 µM | actives 1.5% (n = 330,000) | AID 434973;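 active means inhibition above about 50% at the single test dose, limit read from the data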;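 further: plate controls were DMSO with enzyme for no effect and no enzyme buffer wells for full effect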
SENP8 block-2 = SENP8 (human) protease inhibition | Q96LD8 | recombinant SENP8, Nedd8 substrate fluorescence | inhibition, % at 20 µM | actives 0.64% (n = 360,000); in the data active means inhibition mostly above about 40%, no sharp cut-off; inactive means mostly below about 27%
Starred values were filed as active, the others as inactive; x = no result given.

SMILES	AHR act	SENP6 inh	EBI2 block	SENP8 block-1	SENP7 block	SENP8 block-2
O=C1N=c2ccccc2=C1c1sc(NS(=O)(=O)c2ccccc2)nc1O	1.8	31.0	3.5	-39.0	10.3	17.2
O=c1[nH]c(/C=C/c2ccc(Br)cc2)nc2c1cnn2-c1ccccc1	54.5*	-11.3	x	2.8	2.6	x
Cc1ccc(CN2CCc3c(OCC(=O)Nc4cc(C)ccc4C)cccc3C2=O)cc1	30.8	16.8	x	-9.5	9.6	x
CCCCc1c(C)nn(-c2nnc3c4ccccc4n(CC)c3n2)c1C	52.5*	-9.5	42.9	-8.9	-7.7	20.2
O=C(Cc1cccs1)Nc1cc(SCCO)cc([N+](=O)[O-])c1	3.4	-6.8	-9.8	-1.7	0.1	20.1
COC(=O)[C@@]1(Sc2ccc(C)cc2)CC(=O)N(C(=O)/C=C/c2ccccc2)[C@@H]1c1ccccc1	x	x	21.3	x	x	6.5
O=C(NNC(=O)c1ccccc1-n1cccc1)c1ccc(Cl)cc1	62.0*	0.8	-7.7	-0.5	-6.6	11.4
COc1ccc(/C=C/c2nnc(NC(C)=O)s2)cc1	17.9	37.4	-15.4	37.9	40.4	-442.3
Cc1cc(/C(N)=N/OC(=O)Nc2ccccc2)no1	3.3	1.4	3.1	-3.6	10.8	10.0
O=C(Nc1cccnc1)Nc1ccc(F)c(Cl)c1	37.2	1.1	-6.4	-4.7	10.9	6.8
C(=C\c1ccccc1)/C=N/Nc1nc2ccccc2[nH]1	65.5*	-20.9	3.7	14.1	5.6	-139.2
COc1ccc(N2CCN(c3cc(C)c4ccccc4n3)CC2)cc1	33.4	-12.9	13.0	-9.9	-6.0	-185.7
COC(=O)c1ccc(C2Nc3cccc4cccc(c34)N2)cc1	11.9	27.4	-12.4	1.5	12.1	54.0*
COCCNc1nc(NCCN2CCNC2=O)c2sccc2n1	x	x	0.8	x	x	-10.1
O=C(CSc1nnc2ccccn12)Nc1cccc(-c2nc3ccccc3s2)c1	6.0	14.8	21.6	-2.2	62.8*	-126.7
COc1cccc2c1C(=O)c1c(O)c3c(c(O)c1C2=O)CC(O)(C(C)=O)CC3OC1CC(N(C)C)C(O)C(C)O1 (stereo unspecified)	x	x	-18.9	x	x	48.9*
COc1cc(C(=O)Nc2ccc(C(N)=O)cc2)c([N+](=O)[O-])cc1OC	0.9	-11.9	2.8	-9.8	-12.2	13.2
O=C(Nc1cccc(-c2csc(Nc3ccccc3)n2)c1)c1ccccc1	71.1*	-1.6	30.4	-5.3	-6.5	-8.8
COc1ccc(-c2coc3cc(OC)cc(O)c3c2=O)cc1	-8.3	30.1	10.6	-10.5	62.6*	15.5
O=C(NN1CCOCC1)c1cc(-c2ccc(Br)cc2)nc2ccccc12	57.9*	12.5	-0.8	-2.0	12.0	7.9
O=C(O)c1cc(N=Nc2c(O)ccc3ccccc23)cc(C(=O)O)c1	x	x	15.1	x	x	31.0
Cn1c(NC(=O)/C=C/c2c(F)cccc2Cl)cc(=O)n(C)c1=O	19.4	2.0	0.2	0.3	-1.6	2.5
Cc1cc(C)n(-c2ccc(C(=O)NC3CCCCC3)cc2)n1	-3.0	11.3	-3.6	-4.4	0.5	18.4
COC(=O)C[C@H]1C[C@@H]2c3cc(NC(=O)NC4CCCC4)ccc3O[C@@H]2[C@@H](CO)O1	x	x	-0.2	x	x	7.7
O=C(Nc1ccc(Cl)cc1)c1csc(-c2ccccc2)n1	96.8*	-6.8	0.3	6.9	-0.8	14.7
SMILES	AHR act	SENP6 inh	EBI2 block	SENP8 block-1	SENP7 block	SENP8 block-2
Nc1ccc(NC(=O)c2cccs2)cc1	0.8	-2.5	-15.6	-6.0	-1.9	0.5
C/C(=N\Nc1cc(-c2ccccc2)nc(-c2ccccc2)n1)c1ccc(O)c(C)c1	-1.2	-8.9	51.2*	-11.0	3.8	-173.0
Cc1ccc2c(c1)sc(=NC(=O)C1CC1)n2C	53.8*	13.9	-7.1	-6.2	6.3	-5.0
COc1ccc(NC(=O)CN2CCN(c3ccccc3)CC2)cc1	2.4	-15.8	-4.7	-10.1	-3.3	19.4
O=c1[nH]c(-c2cccnc2)nc2sc(-c3ccccc3)cc12	75.0*	33.2	1.8	42.6	38.9	-400.4
O=C(C1CCCC1)N1CCN(S(=O)(=O)c2cccc(Cl)c2Cl)CC1	4.1	17.9	6.3	-1.2	5.9	22.4
COc1ccc(NC(=O)c2cc(-c3ccncc3)nc3ccccc23)c(OC)c1	56.5*	3.1	0.1	-4.4	11.7	7.6
